# Article PMC7862700, “An all-to-all approach to the identification of sequence-specific readers for epigenetic DNA modifications on cytosine”
# Key:
# Test in all cases: DAPPL (digital affinity profiling via proximity ligation, sequencing); 10 mM Tris-HCl pH 7.5, 50 mM NaCl, 1 mM DTT, 4% glycerol, room temperature, 30 min; GST-TFs on glutathione beads, 16-mer random dsDNA library, 0.1% formaldehyde crosslink after washing; high values mean tight binding
# Details in all cases: protein: recombinant; tags: N-terminal GST; dsDNA, one strand shown
# FLI1 = molecular target: T1, FLI1 (Homo sapiens, UniProt Q01543 1-452)
# T1 sequence: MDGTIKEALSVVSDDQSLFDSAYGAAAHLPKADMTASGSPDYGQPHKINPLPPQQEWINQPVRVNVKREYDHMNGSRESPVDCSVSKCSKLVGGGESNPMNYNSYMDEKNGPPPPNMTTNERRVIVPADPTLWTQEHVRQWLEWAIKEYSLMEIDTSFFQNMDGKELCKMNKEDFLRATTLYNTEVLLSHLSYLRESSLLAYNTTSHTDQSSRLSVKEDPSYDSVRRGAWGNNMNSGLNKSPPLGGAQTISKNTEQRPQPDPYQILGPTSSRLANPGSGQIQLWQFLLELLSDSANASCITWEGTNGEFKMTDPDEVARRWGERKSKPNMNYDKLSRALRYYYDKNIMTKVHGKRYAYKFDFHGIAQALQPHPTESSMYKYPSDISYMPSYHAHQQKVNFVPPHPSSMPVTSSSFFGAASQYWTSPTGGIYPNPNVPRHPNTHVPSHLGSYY
# In short: (§1)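 Pools of DNA-barcoded human transcription factors, expressed in yeast as GST fusions on glutathione beads and combined with a tag-only sample, were incubated with 200 nmole of a 16-mer random double-stranded DNA library. Incubation took 30 min at room temperature in Tris/NaCl/DTT/glycerol buffer and was followed by washing, 0.1% formaldehyde crosslinking, proximity ligation (BsaI/T4 ligase, 1 h, 37 °C), PCR amplification and sequencing on an Illumina NextSeq500. Binding signal is the ratio of a hexamer's read frequency for a factor to its frequency for the tag-only sample.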
# ELK1 = molecular target: T2, ELK1 (Homo sapiens, UniProt P19419 1-428)
# T2 sequence: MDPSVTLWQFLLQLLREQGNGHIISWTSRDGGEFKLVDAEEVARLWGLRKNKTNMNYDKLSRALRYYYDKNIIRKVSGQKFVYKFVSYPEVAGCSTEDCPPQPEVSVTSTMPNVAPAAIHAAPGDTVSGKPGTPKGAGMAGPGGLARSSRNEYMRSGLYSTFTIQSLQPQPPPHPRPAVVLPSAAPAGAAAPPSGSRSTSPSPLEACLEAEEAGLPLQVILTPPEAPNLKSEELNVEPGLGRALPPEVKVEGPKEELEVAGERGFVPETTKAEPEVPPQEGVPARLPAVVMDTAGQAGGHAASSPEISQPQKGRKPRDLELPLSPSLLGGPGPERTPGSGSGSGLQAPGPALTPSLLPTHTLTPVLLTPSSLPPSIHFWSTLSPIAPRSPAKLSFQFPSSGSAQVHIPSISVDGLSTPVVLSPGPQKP
# In short: as §1
# GABPA = molecular target: T3, GABPA (Homo sapiens, UniProt Q06546 1-454)
# T3 sequence: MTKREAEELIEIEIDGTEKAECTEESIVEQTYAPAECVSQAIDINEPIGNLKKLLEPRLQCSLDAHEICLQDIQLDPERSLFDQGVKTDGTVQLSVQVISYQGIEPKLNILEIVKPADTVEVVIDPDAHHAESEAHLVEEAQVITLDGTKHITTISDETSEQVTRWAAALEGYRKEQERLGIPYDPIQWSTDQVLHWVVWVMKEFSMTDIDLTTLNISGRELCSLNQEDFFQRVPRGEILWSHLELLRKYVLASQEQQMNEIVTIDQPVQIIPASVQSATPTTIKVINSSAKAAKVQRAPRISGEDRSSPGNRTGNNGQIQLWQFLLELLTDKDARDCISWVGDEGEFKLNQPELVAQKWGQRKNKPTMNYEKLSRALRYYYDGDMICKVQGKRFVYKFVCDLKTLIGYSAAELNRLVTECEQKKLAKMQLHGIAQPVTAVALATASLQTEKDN
# In short: as §1
# ERG = molecular target: T4, ERG (Homo sapiens, UniProt P11308 1-479)
# T4 sequence: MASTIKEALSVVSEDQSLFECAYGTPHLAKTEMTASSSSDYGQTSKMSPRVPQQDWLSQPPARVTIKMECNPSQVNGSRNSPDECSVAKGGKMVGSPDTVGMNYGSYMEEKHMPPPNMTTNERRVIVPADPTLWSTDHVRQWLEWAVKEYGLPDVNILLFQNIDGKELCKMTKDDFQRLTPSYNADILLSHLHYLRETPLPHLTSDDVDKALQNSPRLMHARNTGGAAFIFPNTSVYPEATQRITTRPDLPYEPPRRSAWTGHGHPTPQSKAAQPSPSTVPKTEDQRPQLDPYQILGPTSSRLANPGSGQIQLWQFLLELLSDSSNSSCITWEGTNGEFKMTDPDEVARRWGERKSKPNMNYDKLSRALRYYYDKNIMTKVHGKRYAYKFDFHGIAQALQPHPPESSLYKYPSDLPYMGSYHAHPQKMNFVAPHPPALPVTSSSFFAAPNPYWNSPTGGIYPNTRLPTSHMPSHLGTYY
# In short: as §1
# ELF1 = ELF1 (Homo sapiens, UniProt P32519 1-619)
# In short: as §1
# EHF = molecular target: T5, EHF (Homo sapiens, UniProt Q9NZC4 1-300)
# T5 sequence: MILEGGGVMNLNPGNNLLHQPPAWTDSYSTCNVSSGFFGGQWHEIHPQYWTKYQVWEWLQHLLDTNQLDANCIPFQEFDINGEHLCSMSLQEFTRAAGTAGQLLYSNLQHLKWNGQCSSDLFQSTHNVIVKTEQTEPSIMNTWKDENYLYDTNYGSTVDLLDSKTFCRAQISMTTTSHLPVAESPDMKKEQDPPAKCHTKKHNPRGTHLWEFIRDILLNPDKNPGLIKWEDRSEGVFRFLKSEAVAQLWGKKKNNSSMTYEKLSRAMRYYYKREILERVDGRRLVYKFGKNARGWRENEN
# In short: as §1
# SPI1 = SPI1 (Homo sapiens, UniProt P17947 1-270)
# In short: as §1
# SPIB = SPIB (Homo sapiens, UniProt Q01892 1-262)
# In short: as §1
# ELK3 = molecular target: T6, ELK3 (Homo sapiens, UniProt P41970 1-407)
# T6 sequence: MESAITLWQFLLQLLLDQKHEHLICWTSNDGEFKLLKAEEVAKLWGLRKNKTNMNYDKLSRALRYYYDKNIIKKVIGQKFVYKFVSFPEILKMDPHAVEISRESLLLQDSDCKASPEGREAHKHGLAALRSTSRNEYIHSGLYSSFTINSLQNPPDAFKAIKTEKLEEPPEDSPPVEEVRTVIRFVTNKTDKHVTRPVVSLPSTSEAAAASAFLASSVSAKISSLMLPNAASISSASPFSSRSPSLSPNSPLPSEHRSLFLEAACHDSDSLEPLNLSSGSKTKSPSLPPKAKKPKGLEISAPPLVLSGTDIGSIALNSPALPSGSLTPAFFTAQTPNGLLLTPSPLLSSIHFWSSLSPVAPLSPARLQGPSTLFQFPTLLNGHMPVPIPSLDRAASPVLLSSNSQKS
# In short: as §1
# Sequence of ELF1 (P32519 whole entry): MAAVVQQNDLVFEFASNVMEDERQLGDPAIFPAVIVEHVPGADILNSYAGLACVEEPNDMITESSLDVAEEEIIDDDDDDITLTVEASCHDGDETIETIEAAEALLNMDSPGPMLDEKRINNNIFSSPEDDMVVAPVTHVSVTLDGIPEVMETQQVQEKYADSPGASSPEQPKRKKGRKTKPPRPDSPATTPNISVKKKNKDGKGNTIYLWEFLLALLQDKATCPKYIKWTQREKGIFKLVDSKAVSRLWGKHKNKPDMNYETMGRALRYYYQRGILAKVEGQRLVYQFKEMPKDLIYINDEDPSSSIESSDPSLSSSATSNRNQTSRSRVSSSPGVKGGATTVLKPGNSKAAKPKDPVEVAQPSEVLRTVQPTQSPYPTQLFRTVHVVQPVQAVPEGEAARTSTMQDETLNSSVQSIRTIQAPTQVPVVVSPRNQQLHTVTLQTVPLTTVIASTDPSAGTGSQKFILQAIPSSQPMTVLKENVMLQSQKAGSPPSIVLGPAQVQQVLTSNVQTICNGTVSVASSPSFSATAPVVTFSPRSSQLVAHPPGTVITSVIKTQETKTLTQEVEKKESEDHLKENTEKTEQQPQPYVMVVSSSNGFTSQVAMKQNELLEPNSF
# Sequence of SPIB (Q01892 whole entry): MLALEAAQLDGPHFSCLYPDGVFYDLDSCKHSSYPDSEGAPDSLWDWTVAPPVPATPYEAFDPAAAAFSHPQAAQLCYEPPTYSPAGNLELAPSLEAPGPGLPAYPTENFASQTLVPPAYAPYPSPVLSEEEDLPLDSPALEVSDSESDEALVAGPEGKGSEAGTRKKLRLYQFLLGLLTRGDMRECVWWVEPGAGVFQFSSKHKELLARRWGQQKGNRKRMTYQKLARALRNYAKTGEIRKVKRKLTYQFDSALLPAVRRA
sequence,measurement,setting,value
CTCTTC,binding signal,FLI1,"1.62 fold enrichment (6-mer frequency, TF over GST control)"
same,binding signal,ELK1,"1.64 fold enrichment (6-mer frequency, TF over GST control)"
same,binding signal,GABPA,"1.66 fold enrichment (6-mer frequency, TF over GST control)"
same,binding signal,ERG,"1.71 fold enrichment (6-mer frequency, TF over GST control)"
same,binding signal,ELF1,"1.66 fold enrichment (6-mer frequency, TF over GST control)"
same,binding signal,EHF,"1.69 fold enrichment (6-mer frequency, TF over GST control)"
same,binding signal,SPI1,"1.6 fold enrichment (6-mer frequency, TF over GST control)"
same,binding signal,SPIB,"1.84 fold enrichment (6-mer frequency, TF over GST control)"
same,binding signal,ELK3,"1.66 fold enrichment (6-mer frequency, TF over GST control)"
